The record followed here is PubChem BioAssay (EPA / NIEHS).

Active and inactive are the calls of the source. How the source made its calls: active means hit-call score of the fitted dose curve at least 0.9, where 1 is the maximum; inactive means score below 0.9.

Read-out in the first experiment: Cyclin Dependent Kinase Inhibitor 1A (CDKN1A), CDKN1A (gene 1026)
Description: LTEA_HepaRG_CDKN1A: Life Technologies and Expression Analysis (LTEA) Assay for Cyclin Dependent Kinase Inhibitor 1A (CDKN1A) using HepaRG (AID 2283450). To be noted: mRNA level, 48 h; actives raise or lower the signal. The gist of the method:
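Differentiated HepaRG cells in serum-free induction medium, exposed 48 h in duplicate to eight half-log concentrations up to 100 uM in 0.5% DMSO. mRNA measured by TaqMan qRT-PCR, normalized to ACTB, GAPDH, POLR2A; bidirectional fit versus DMSO.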
By AC50 is commonly meant the midpoint of the concentration-response curve, whichever way the signal moves. Turning to `CO/N=C(/C1=NOCCO1)c1ccccc1Oc1ncnc(Oc2ccccc2Cl)c1F`, the AC50 was 28.5 µM (active).

Regarding `CCCCOCN(C(=O)CCl)c1c(CC)cccc1CC`, the outcome was inactive.

Take `CS(=O)(=O)c1ccc(C(=O)C2C(=O)CCCC2=O)c([N+](=O)[O-])c1`: the compound was classed as inactive.

In the case of `O=c1n(Cl)c(=O)n(Cl)c(=O)n1Cl`, the result was inactive.

`CCOP(=O)(OCC)Oc1nc(Cl)c(Cl)cc1Cl`: the call was inactive.

As for `Cc1cnc(C2=NC(C)(C(C)C)C(=O)N2)c(C(=O)O)c1` (configuration not stated), the outcome was inactive.

`O=C(O)c1c(Cl)ccc2cc(Cl)cnc12`: the result was inactive.

As to `Cc1cc(C)nc(Nc2ccccc2)n1`, the compound was classed as inactive.

Regarding `Nc1c(Cl)c(Cl)nc(C(=O)O)c1Cl`, the compound was classed as inactive.

On to `OC(c1ccc(Cl)cc1)(c1ccc(Cl)cc1)C(Cl)(Cl)Cl`, for which the AC50 is 83.7 µM (active).

Regarding `CCCCC(O)(Cn1cncn1)c1ccc(Cl)cc1Cl` (configuration not stated), the AC50 is 35.4 µM (active).

On to `Nc1c(Cl)c(F)nc(OCC(=O)O)c1Cl`, for which the result was inactive.

In the case of `CC1(C)C(C(=O)OC(C#N)c2cccc(Oc3ccccc3)c2)C1(C)C` (configuration not stated), the compound was called inactive.

In the case of `CCOc1cc(C(C)(C)C)ccc1C1COC(c2c(F)cccc2F)=N1` (configuration not stated), the compound was called inactive.

Take `N#Cc1c[nH]cc1-c1cccc2c1OC(F)(F)O2`: the outcome was inactive.

`CCNC(=O)NC(=O)C(C#N)=NOC`: the call was inactive.

Consider `COP(=O)(OC)O/C(C)=C/C(=O)N(C)C`, for which the outcome was inactive.

As to `CCOc1nc(F)cc2nc(S(=O)(=O)Nc3c(Cl)cccc3Cl)nn12`, the compound was classed as inactive.

As to `CNC(=O)N(C)c1nnc(C(C)(C)C)s1`, the call was inactive.

In the case of `CC(C)N1C(=O)c2ccccc2NS1(=O)=O`, the compound was called inactive.

Consider `Cc1ccc(N=CN(C)C=Nc2ccc(C)cc2C)c(C)c1`, for which the compound was classed as inactive.

On to `CS(=O)(=O)c1cc(C(F)(F)F)ccc1C(=O)c1cnoc1C1CC1`, for which the call was inactive.

Regarding `C=C(C)CN(CC)c1c([N+](=O)[O-])cc(C(F)(F)F)cc1[N+](=O)[O-]`, the compound was called inactive.

Take `COc1ccc(-c2ccccc2)cc1NNC(=O)OC(C)C`: the compound was called inactive.

Consider `CN=C=S`, for which the call was inactive.

Turning to `O=P(O)(O)CCCl`, the AC50 is 0.373 µM (active).

`C=CCOC(=O)C(C)(C)OC(=O)c1cc(-n2c(=O)cc(C(F)(F)F)n(C)c2=O)ccc1Cl`: the call was inactive.

On to `CC(C)C1(C)N=C(c2ncccc2C(=O)O)NC1=O` (configuration not stated), for which the compound was classed as inactive.

For `CC(C)=CC1C(C(=O)OCc2coc(Cc3ccccc3)c2)C1(C)C` (configuration not stated), the result was inactive.

Consider `COCC(C)N(C(=O)CCl)c1c(C)csc1C` (configuration not stated), for which the result was inactive.

In the case of `Cn1c(-c2ccccc2)cc(-c2ccccc2)[n+]1C`, the AC50 is 50 µM (active).

For the compound `CSC(=O)c1c(C(F)F)nc(C(F)(F)F)c(C(=O)SC)c1CC(C)C`, the outcome was inactive.

As for `Clc1cccc(C(Cl)(Cl)Cl)n1`, the call was inactive.

For the compound `COc1cc(OC)nc(NC(=O)NS(=O)(=O)c2ncccc2OCC(F)(F)F)n1`, the compound was called inactive.

As for `COC(=O)NS(=O)(=O)c1ccc(N)cc1`, the call was inactive.

Regarding `COC(=O)c1c(C(F)F)nc(C(F)(F)F)c(C2=NCCS2)c1CC(C)C`, the compound was classed as inactive.

Read-out in the next experiment: Cyclin D1 (CCND1), CCND1 (gene 595)
Description: LTEA_HepaRG_CCND1: Life Technologies and Expression Analysis (LTEA) Assay for Cyclin D1 (CCND1) using HepaRG (AID 2283451).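 On AC50: differentiated human HepaRG liver cells in serum-free induction medium; TaqMan qRT-PCR transcript level normalised to ACTB GAPDH and POLR2A housekeeping genes.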 To be noted: mRNA level, 48 h; actives raise or lower the signal. An outline of the steps: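 Differentiated HepaRG cells exposed 48 h in serum-free induction medium to eight half-log concentrations from 100 uM top, 0.5% DMSO, duplicates. CCND1 mRNA measured by Fluidigm TaqMan qRT-PCR, normalised to ACTB, GAPDH, POLR2A; bidirectional fit.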
In the case of `CO/N=C(/C1=NOCCO1)c1ccccc1Oc1ncnc(Oc2ccccc2Cl)c1F`, the result was inactive.

Turning to `CCCCOCN(C(=O)CCl)c1c(CC)cccc1CC`, the compound was classed as inactive.

On to `CS(=O)(=O)c1ccc(C(=O)C2C(=O)CCCC2=O)c([N+](=O)[O-])c1`, for which the compound was classed as inactive.

As to `O=c1n(Cl)c(=O)n(Cl)c(=O)n1Cl`, the call was inactive.

Turning to `CCOP(=O)(OCC)Oc1nc(Cl)c(Cl)cc1Cl`, the AC50 was 80.7 µM (active).

`Cc1cnc(C2=NC(C)(C(C)C)C(=O)N2)c(C(=O)O)c1` (configuration not stated): the compound was classed as inactive.

For the compound `O=C(O)c1c(Cl)ccc2cc(Cl)cnc12`, the result was inactive.

As to `Cc1cc(C)nc(Nc2ccccc2)n1`, the result was inactive.

As to `Nc1c(Cl)c(Cl)nc(C(=O)O)c1Cl`, the result was inactive.

In the case of `OC(c1ccc(Cl)cc1)(c1ccc(Cl)cc1)C(Cl)(Cl)Cl`, the compound was classed as inactive.

Turning to `CCCCC(O)(Cn1cncn1)c1ccc(Cl)cc1Cl` (configuration not stated), the AC50 is 57.7 µM (active).

Turning to `Nc1c(Cl)c(F)nc(OCC(=O)O)c1Cl`, the call was inactive.

For `CC1(C)C(C(=O)OC(C#N)c2cccc(Oc3ccccc3)c2)C1(C)C` (configuration not stated), the compound was called inactive.

For the compound `CCOc1cc(C(C)(C)C)ccc1C1COC(c2c(F)cccc2F)=N1` (configuration not stated), the result was inactive.

For `N#Cc1c[nH]cc1-c1cccc2c1OC(F)(F)O2`, the AC50 is 50 µM (active).

As for `CCNC(=O)NC(=O)C(C#N)=NOC`, the compound was called inactive.

Consider `COP(=O)(OC)O/C(C)=C/C(=O)N(C)C`, for which the outcome was inactive.

As to `CCOc1nc(F)cc2nc(S(=O)(=O)Nc3c(Cl)cccc3Cl)nn12`, the call was inactive.

As to `CNC(=O)N(C)c1nnc(C(C)(C)C)s1`, the result was inactive.

With `CC(C)N1C(=O)c2ccccc2NS1(=O)=O`, the outcome was inactive.

As for `Cc1ccc(N=CN(C)C=Nc2ccc(C)cc2C)c(C)c1`, the compound was classed as inactive.

Take `CS(=O)(=O)c1cc(C(F)(F)F)ccc1C(=O)c1cnoc1C1CC1`: the outcome was inactive.

On to `C=C(C)CN(CC)c1c([N+](=O)[O-])cc(C(F)(F)F)cc1[N+](=O)[O-]`, for which the outcome was inactive.

Turning to `COc1ccc(-c2ccccc2)cc1NNC(=O)OC(C)C`, the outcome was inactive.

Consider `CN=C=S`, for which the outcome was inactive.

As to `O=P(O)(O)CCCl`, the AC50 was 0.261 µM (active).

Regarding `C=CCOC(=O)C(C)(C)OC(=O)c1cc(-n2c(=O)cc(C(F)(F)F)n(C)c2=O)ccc1Cl`, the outcome was inactive.

Regarding `CC(C)C1(C)N=C(c2ncccc2C(=O)O)NC1=O` (configuration not stated), the result was inactive.

For the compound `CC(C)=CC1C(C(=O)OCc2coc(Cc3ccccc3)c2)C1(C)C` (configuration not stated), the result was inactive.

Regarding `COCC(C)N(C(=O)CCl)c1c(C)csc1C` (configuration not stated), the outcome was inactive.

Turning to `Cn1c(-c2ccccc2)cc(-c2ccccc2)[n+]1C`, the AC50 was 75.6 µM (active).

As for `CSC(=O)c1c(C(F)F)nc(C(F)(F)F)c(C(=O)SC)c1CC(C)C`, the result was inactive.

As to `Clc1cccc(C(Cl)(Cl)Cl)n1`, the compound was called inactive.

Take `COc1cc(OC)nc(NC(=O)NS(=O)(=O)c2ncccc2OCC(F)(F)F)n1`: the call was inactive.

Consider `COC(=O)NS(=O)(=O)c1ccc(N)cc1`, for which the compound was called inactive.

As for `COC(=O)c1c(C(F)F)nc(C(F)(F)F)c(C2=NCCS2)c1CC(C)C`, the compound was called inactive.
